The campaign covered roughly 330,000 compounds. About 560 (0.17%) were called active.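 How the source made its calls: active means activation at or above 40% of the spot to cytoplasm intensity ratio, with at least 20 cells analyzed; inconclusive means wells under 20 cells, flagged as cytotoxic or low count; inactive means the rest.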 Many of the other results were omitted from the sample, so actives are more common in it than they were.

Assay [1] in a line: agonists of human NTR1, primary screen, imaging, U2OS cells, beta-arrestin-GFP, high content (AID 493036).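 On activation: 0% = DMSO without peptide and 100% = 100 nM NTR1 peptide.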 As to conditions: NTR1-U2OS beta-arrestin-GFP spot imaging, agonist mode; measured here: cell count, cytotoxicity flag; at 20 µM.
Assay [2] concerns the target Neurotensin receptor type 1 (Homo sapiens) (UniProt P30989). The assay is described as above. To be noted: NTR1-U2OS beta-arrestin-GFP spot imaging, agonist mode; at 20 µM; stronger effect = higher value.

Neurotensin receptor type 1 (Homo sapiens), sequence (P30989 whole entry, looked up): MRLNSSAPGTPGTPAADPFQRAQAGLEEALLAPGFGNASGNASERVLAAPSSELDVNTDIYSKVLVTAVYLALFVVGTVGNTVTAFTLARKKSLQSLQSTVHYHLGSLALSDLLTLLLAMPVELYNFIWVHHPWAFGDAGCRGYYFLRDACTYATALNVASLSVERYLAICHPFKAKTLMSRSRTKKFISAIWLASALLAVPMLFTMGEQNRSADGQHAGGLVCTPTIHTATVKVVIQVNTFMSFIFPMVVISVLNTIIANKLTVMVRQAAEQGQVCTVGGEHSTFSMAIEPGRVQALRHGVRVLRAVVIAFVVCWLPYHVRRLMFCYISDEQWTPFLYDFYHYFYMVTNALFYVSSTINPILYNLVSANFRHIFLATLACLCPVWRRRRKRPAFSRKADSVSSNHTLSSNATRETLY

For `COc1ccnc(Oc2ccccc2)n1`, the cell count in assay [1] amounted to 45 cells. Further, in assay [2], the activation was 3% (inactive).
For the compound `COc1ccc(C)cc1NC(=O)C(Sc1ccccc1)c1ccccc1` (configuration not stated), the cell count in assay [1] was found to be 44 cells. For the same compound, the activation in assay [2] is 1.2% (inactive).
The corresponding values for `COC(=O)c1ccc(COC(=O)CNC(=O)c2cccc(OC)c2)o1` are 57 cells and -0.3% (inactive).
For `CCOC(=O)c1c(CN2CCOCC2)n(-c2ccccc2)c2ccc(O)cc12`, in that order: 70 cells and 2.7% (inactive).
For `O=c1oc2ccccc2cc1-c1csc(Nc2ccc(O)cc2)n1`, in that order: 50 cells and 76.8% (active).
`CN(C)/C=C(/C(=O)c1ccc(F)cc1)S(=O)(=O)c1ccc(F)cc1`: in assay [1], the cell count stood at 51 cells. The activation in assay [2] is -0.1% (inactive).
The corresponding values for `CC(=O)c1ccc(N2Cc3ccccc3C2)cc1` are 66 cells and 0.5% (inactive).
Regarding `Cc1ccc(Nc2nc(-c3ccc(O)cc3O)cs2)nc1`, in assay [1], the cell count came out at 37 cells. Further, in assay [2], the activation was 18.9% (inactive).
Compound `CC(C)(C)OC(=O)NCCCCCNC(=O)c1[nH]cnc1C(=O)Nc1nccs1` came in with a cell count in assay [1] of 56 cells. In addition, the activation in assay [2] was 2.3% (inactive).
The corresponding values for `COc1cc(/C=C2/C(=O)ON=C2C)ccc1OCc1ccccc1F` are 36 cells and 73.4% (active).
For `CN(C)CCNC(=O)C(C(=O)c1ccccc1)n1ccccc1=O` (configuration not stated), in that order: 94 cells and -1.5% (inactive).

For the origin of these results see PubChem BioAssay AID493036 (Sanford-Burnham Center for Chemical Genomics, 2011).
